TRHR agonist – agonists of human TRH receptor. hit rate 0.18% among 360,000. AID 493084. activation, % at 2 µM. P34981. TRHR cells, calcium flux fluo-8, FDSS agonist mode
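Read-out: compound-evoked intracellular calcium rise in TRHR cells, fluo-8 dye, kinetic FDSS fluorescence at 1 s/cycle following a 10-cycle baseline. Cells cultured overnight before dye loading (30 min–1.5 h, RT).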
D1 antag – blocks dopamine activation of the human D1 receptor. P21728. HEK293 TREx D1 cells, calcium flux, dopamine EC80; stronger effect = lower value. activity change, negative = inhibition, % at 10 µM. hit rate 3.2% among 360,000. AID 504652; in the data active = activity change below about -30%
Target sequence (P21728 whole entry, looked up): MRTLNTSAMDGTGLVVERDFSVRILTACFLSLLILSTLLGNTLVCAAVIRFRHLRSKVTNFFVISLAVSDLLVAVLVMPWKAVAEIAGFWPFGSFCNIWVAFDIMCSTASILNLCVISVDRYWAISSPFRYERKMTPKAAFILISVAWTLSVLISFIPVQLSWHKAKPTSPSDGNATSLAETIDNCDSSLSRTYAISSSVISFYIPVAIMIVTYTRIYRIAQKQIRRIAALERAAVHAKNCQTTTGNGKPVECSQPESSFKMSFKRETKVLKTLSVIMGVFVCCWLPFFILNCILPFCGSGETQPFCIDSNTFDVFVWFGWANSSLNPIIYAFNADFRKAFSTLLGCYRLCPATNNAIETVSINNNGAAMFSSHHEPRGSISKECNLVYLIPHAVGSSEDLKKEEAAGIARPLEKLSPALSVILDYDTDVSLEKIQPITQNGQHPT
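Allosteric or orthosteric antagonism assessed as attenuation of the calcium response to EC80 dopamine, added 180 s after compound, in induced HEK293 Trex D1 cells loaded with no-wash calcium dye.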
D1 agonist – human D1 receptor agonism. P21728. HEK293 T-REx D1 cells, calcium flux, agonist mode. activation, % at 2 µM. hit rate 1% among 360,000. AID 504660
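Tetracycline-induced HEK293 TREx D1 cells, force-coupled to calcium signalling, were dye-loaded with a no-wash calcium kit. Compound was pin-added after a 10 s baseline. Fluorescence was read kinetically at 1 cycle/s for 180 s, with calcium rises flagged as agonism.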
TRHR PAM – allosteric enhancers of human TRH receptor | TRHR cells, fluo-8 calcium fluorescence, EC20 TRH enhancement | enhancement, % at 2 µM | hit rate 0.66% among 360,000; in the data active = enhancement above about 30%
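TRHR-expressing cells loaded with fluo-8 calcium dye were read kinetically (ex 480/em 530) during compound addition, then stimulated with an EC20 of TRH (10 nM final). Enhancement of the Gq-mediated intracellular calcium response was scored.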
D1 potentiator – enhances dopamine response at the human D1 receptor; potentiation, % at 10 µM; HEK293 TREx D1 cells, calcium flux, dopamine EC20 potentiation; hit rate 0.036% among 360,000; in the data active = potentiation above about 30%
A number is an active result; – = inactive. Shown are actives, neighbours in structure and some others; about 4.7% of the full set was active somewhere. Rule as the data show it, unless noted: active = activation above about 30%; inactive = the rest.

SMILES | TRHR agonist | D1 antag | D1 agonist | TRHR PAM | D1 potentiator
Cc1ccc(NS(=O)(=O)c2ccc(C(=O)NCC(c3ccco3)N(C)C)cc2)cc1 (stereo not given) | – | -31 | 53 | – | –
CCCNC(=O)c1onc(CSc2ccc(F)cc2)c1C(=O)NCCOC | – | – | – | – | –
Cc1ccc(S(=O)(=O)c2cn(Cc3cccc(C)c3)c3cc4c(cc3c2=O)OCO4)cc1 | – | – | – | – | –
COc1ccc(Cl)cc1NC(=O)Nc1cn(C)nc1C | – | -61.2 | – | – | –
CCOc1ccc(NC2=C(OC)C(=O)c3ccccc3C2=O)cc1 | – | -32.6 | – | – | –
Cc1ccc(OCCCCn2c(CO)nc3ccccc32)cc1 | – | -37 | – | – | –
CCOc1cc(/C=C2/SC(=S)N(Cc3ccccc3)C2=O)ccc1O | – | – | – | – | –
COc1ccc(N2C(=O)[C@@H]3[C@H](C2=O)[C@H](C(C)=O)N2c4ccccc4C=C[C@@H]32)cc1 | – | – | – | – | –
CC1CN(C(=O)c2ccc(NS(=O)(=O)c3ccc(C(C)(C)C)cc3)cc2)CC(C)O1 (stereo not given) | – | – | 35 | – | –
Cc1ccc(Cl)cc1Nc1nn2c(=O)c3ccc(C(=O)NC(C)c4ccccc4)cc3nc2s1 (stereo not given) | – | -54.3 | – | – | –
CCCCn1c(N)c(N(CCOC)C(=O)c2ccc(Cl)c(S(=O)(=O)N3CCCC3)c2)c(=O)[nH]c1=O | – | – | – | – | –
CC(=O)c1c(C)[nH]c(C(=O)N2CCc3ccccc3C2)c1C | – | – | – | – | –
COc1ccc(NC(=O)CCn2c(=O)c3cccn3c3ccccc32)cc1 | – | – | – | – | –
Cn1nnnc1SCCCNCc1ccccc1OCc1ccc(Cl)cc1 | – | -39 | 75 | – | –
CCOc1ccc(NS(=O)(=O)c2ccc(C(=O)N3CCCCC3)cc2)cc1 | – | – | 50 | – | –
CCCn1c2ccccc2c2cnn(CC(=O)NCCc3ccc(S(N)(=O)=O)cc3)c(=O)c21 | 40 | – | – | – | –
Cc1ccccc1-c1noc(CSc2nnc(-c3ccncc3)n2-c2ccc(F)cc2)n1 | – | – | – | – | –
CCCN1CC=C2C(C#N)=C(N)C(C#N)(C#N)C(c3cccc(OC)c3OC)C2C1 (stereo not given) | – | – | 34 | – | –
Cc1ccc(SCc2nnc(NC(=O)c3ccccc3)s2)cc1 | – | -42 | – | – | –
C=CCN(c1ccccc1)S(=O)(=O)c1cccc(C(=O)Nc2nnc(SCC)s2)c1 | – | -85 | – | – | –
CN(C(=O)c1ccc(NC(=O)c2ccco2)cc1)c1ccccc1 | – | – | – | – | –
CCn1cc(CN2CCCC(C(=O)Nc3cccc(-n4cccn4)c3)C2)c(C)n1 (stereo not given) | – | – | – | – | –
Cc1ccc(Oc2ccc(NC(=O)c3ccco3)cc2)cc1 | – | -46.5 | – | – | –
Cc1ccc(-c2nc(C)c(CCNC(=O)C(=O)Nc3cc(C)ccc3C)s2)cc1 | – | – | – | – | –
CN(C(=O)CSc1nc2ccccc2n1CC(=O)NCc1ccc(F)cc1)c1ccc(F)cc1 | – | -32 | – | – | –
SMILES | TRHR agonist | D1 antag | D1 agonist | TRHR PAM | D1 potentiator
COc1ccc(O)c(CN2CCCC(C(=O)Nc3cccc(-n4cccn4)c3)C2)c1 (stereo not given) | – | -68 | – | – | –
Cc1cccc(C)c1NC(=O)CN(C)C(=O)CSCc1c(C)noc1C | – | – | – | – | –
COc1cc2c(cc1O)C(Cc1ccc(O)cc1)[N+](C)([O-])CC2 (stereo not given) | – | -38.0 | – | – | –
S=C(NCc1ccccc1)N1CCN(c2ccccc2)CC1 | – | -30.8 | – | – | –
COc1cc(CNc2ccc3[nH]c(=O)[nH]c3c2)ccc1OCc1ccccc1F | – | – | – | – | –
CCc1ccc(-c2cc(C)no2)cc1S(=O)(=O)Nc1ccc(Cl)cc1 | – | – | – | – | –
Fc1ccc(-c2cn3cc(Cc4ccc(Cl)cc4)sc3n2)cc1 | – | – | – | – | –
Cc1c(/C=C(\C#N)C(=O)Nc2cccc(Cl)c2)c2ccccc2n1Cc1ccccc1 | – | – | 32 | – | –
COc1ccc(NC(=O)CC2SC(=NCC3CCCO3)NC2=O)cc1 (stereo not given) | – | -47 | – | – | –
COc1ccc(OC)c(N/C(=N/C(=S)Nc2ccccc2)Nc2nc(C)cc(C)n2)c1 | – | -31 | – | – | –

Bioassay records deposited in PubChem BioAssay by National Center for Advancing Translational Sciences (NCATS).
